Measurements: PubChem BioAssay (NCATS)
Inconclusive results are not listed. A call without a number means that no potency is given here. The source made the active and inactive calls. Unless noted, the call rests on the fitted dose curve; in most records, active means well fitted curve in the direction sought with a large enough effect; inconclusive means small, poorly fitted or top-dose-only effect, or another doubt; inactive means no such curve, though single readings can be large; an effect the other way counts as inactive or inconclusive.

Tests used:
[1] = AP1 Signaling Pathway (AID 357; active means well fitted curve in either direction with a large enough effect, not every such curve was filed as active;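 further: ME-180 reporter cells stimulated with EGF at its EC50 level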); details: ME-180 AP-1-bla reporter, EGF-induced, beta-lactamase ratio, 5 h; at 7.69 µM (top of the series) unless noted
Outline: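 Cells are seeded overnight, exposed to compound titrations and an EC50 level of EGF for 5 hours at 37 °C, then loaded with CCF4 dye for 2.5 hours. Beta-lactamase activity under the AP-1 element is read as a blue/green ratio.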

[2] = biological target: Cytochrome P450 1A2 (Homo sapiens) (UniProt P05177); test: p450-cyp1a2 (AID 410; calls by dose curve)
Chain of Cytochrome P450 1A2 (Homo sapiens) (P05177 whole entry, looked up): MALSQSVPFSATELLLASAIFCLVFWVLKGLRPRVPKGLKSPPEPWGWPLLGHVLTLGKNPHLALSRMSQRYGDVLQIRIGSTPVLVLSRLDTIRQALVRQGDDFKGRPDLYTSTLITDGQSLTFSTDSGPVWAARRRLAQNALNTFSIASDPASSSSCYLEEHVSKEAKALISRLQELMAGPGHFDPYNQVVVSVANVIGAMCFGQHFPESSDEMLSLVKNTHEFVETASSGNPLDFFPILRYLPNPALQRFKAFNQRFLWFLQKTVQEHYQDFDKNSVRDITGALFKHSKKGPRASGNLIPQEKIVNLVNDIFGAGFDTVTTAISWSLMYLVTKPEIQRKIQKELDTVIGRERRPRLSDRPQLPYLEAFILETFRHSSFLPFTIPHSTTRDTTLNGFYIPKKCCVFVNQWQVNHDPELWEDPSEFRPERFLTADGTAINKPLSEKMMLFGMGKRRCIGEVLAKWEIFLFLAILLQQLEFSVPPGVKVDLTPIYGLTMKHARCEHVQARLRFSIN
Outline: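 Read-out is luminescence from luciferin produced by CYP1A2 demethylation of Luciferin-ME (100uM, at Km). Detection reagent stopped the 60 min NADPH-dependent reaction; signals were normalized to 57 uM furafylline.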

[3] = NFAT Signaling Pathway (AID 444; active means well fitted curve in either direction with a large enough effect, not every such curve was filed as active;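 further: carbachol stimulus at about its EC50 of 1 µM final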); details: Jurkat NFAT-bla M1, carbachol, beta-lactamase ratio, 5 h; at 7.69 µM (top of the series) unless noted
Outline: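 Jurkat cells with NFAT-driven β-lactamase reporter and co-expressed M1 receptor, stimulated with carbachol (final 1 uM, ~EC50), compound titration, 5 h at 37 °C. CCF4 loaded 1 h at RT; 460/530 nm ratio gave %activity and AC50.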

[4] = Stat Signaling Pathway (AID 446; active means well fitted curve in either direction with a large enough effect, not every such curve was filed as active;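 further: ME-180 cervical cancer cells given 40 pM IL-6 alongside compound; SIE-controlled beta-lactamase reporter measured as 460/530 nm FRET emission ratio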); details: ME-180 (cervical carcinoma) SIE beta-lactamase reporter, IL-6 stimulated, 5 h; at 7.69 µM (top of the series) unless noted
Outline: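 Emission at 460 and 530 nm (excitation 405 nm) reports SIE-controlled beta-lactamase in ME-180 cells. Cells received compound with 40 pM IL-6 for 5 hrs at 37 C; data scaled between 300 pM IL-6 and 125 nM JAK-inhibitor controls.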

[5] = biological target: Glucocorticoid receptor (Homo sapiens) (UniProt P04150); test: GR-EFC Redistribution (AID 451; calls by dose curve; further: potency means the concentration at half of the fitted maximal effect); details: CHO-K1 GR-EFC translocation, beta-gal luminescence, 2 h
Chain of Glucocorticoid receptor (Homo sapiens) (P04150 whole entry, looked up, the tested form may be a part): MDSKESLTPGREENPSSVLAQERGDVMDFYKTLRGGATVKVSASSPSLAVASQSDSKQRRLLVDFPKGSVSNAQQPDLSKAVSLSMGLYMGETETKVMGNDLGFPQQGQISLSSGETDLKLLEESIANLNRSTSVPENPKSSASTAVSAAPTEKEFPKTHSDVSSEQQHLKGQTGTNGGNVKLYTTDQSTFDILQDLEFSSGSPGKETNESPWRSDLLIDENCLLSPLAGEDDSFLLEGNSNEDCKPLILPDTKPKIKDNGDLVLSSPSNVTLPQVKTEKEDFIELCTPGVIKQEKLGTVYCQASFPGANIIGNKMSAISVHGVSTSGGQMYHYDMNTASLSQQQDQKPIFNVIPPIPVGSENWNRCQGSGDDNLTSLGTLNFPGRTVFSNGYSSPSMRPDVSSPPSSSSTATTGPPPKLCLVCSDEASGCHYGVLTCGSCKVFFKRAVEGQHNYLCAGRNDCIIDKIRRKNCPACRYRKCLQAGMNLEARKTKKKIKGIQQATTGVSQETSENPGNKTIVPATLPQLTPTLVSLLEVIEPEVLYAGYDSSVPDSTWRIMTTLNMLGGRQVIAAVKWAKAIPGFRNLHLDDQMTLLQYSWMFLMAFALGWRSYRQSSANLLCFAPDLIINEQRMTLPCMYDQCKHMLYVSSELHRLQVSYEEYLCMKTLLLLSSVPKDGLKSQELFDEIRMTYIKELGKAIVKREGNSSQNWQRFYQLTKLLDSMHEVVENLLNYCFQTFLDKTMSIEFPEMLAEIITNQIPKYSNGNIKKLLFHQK
Outline: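 CHO-K1 cells expressing nuclear EA and GR-ED fragments of b-gal; compounds titrated up to 46 uM final, 2 h at 37 C. GR nuclear translocation read as complemented b-gal luminescence after 1 h RT detection.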

[6] = biological target: Mitogen-activated protein kinase 10 (Mus musculus) (UniProt Q61831); test: JNK3 AlphaScreen Assay (AID 530; active means well fitted curve in either direction with a large enough effect, not every such curve was filed as active;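 further: kinase came from lysate of stimulated human HepG2 cells; signal reports phosphorylation of biotinylated GST-cJun 1-79 at Ser73 with 10 µM ATP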)
Outline: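 HepG2 lysate (IL-1b/TNFa pre-activated) + biotin-GST-cJun 1-79 + anti-pSer73 cJun; cpd titration, 15 min RT; ATP 10 uM start; Tris pH 7.6, MgCl2, DTT, vanadate; beads in EDTA buffer; AlphaScreen.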

[7] = biological target: 3',5'-cyclic-AMP phosphodiesterase 4B (Homo sapiens) (UniProt Q07343); test: qHTS Assay for Inhibitors of PDE-IV (AID 607; active means well fitted activation curve with a large enough effect in the main read-out, with a control signal flat, not every such curve was filed as active)
Chain of 3',5'-cyclic-AMP phosphodiesterase 4B (Homo sapiens) (Q07343 whole entry, looked up): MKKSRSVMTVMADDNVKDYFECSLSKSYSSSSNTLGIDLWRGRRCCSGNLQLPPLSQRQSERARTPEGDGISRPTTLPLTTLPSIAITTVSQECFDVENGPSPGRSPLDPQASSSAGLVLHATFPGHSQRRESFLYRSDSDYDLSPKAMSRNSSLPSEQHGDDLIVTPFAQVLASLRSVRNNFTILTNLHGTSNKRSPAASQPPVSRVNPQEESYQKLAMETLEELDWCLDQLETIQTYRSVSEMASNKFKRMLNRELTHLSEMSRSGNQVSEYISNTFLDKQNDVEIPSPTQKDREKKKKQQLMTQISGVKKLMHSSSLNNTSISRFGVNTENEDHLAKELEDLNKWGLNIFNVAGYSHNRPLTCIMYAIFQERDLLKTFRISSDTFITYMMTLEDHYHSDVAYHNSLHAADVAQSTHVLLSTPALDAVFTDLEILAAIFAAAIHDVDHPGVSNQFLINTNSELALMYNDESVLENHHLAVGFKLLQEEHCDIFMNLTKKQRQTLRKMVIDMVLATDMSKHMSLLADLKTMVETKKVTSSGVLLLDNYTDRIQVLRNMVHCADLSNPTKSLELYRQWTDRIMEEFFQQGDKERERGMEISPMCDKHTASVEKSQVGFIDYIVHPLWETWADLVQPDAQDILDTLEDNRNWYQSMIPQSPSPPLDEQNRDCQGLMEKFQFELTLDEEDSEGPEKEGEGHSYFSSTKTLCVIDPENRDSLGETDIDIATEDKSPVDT
Outline: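 The readout is membrane depolarisation from a cAMP-sensing CNG channel, detected with a potential dye at ex 535/em 590. Cells were HEK293-derived (endogenous PDE-IV) at 1000 cells/well, titrated up to 22.9 uM final.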

[8] = qHTS Assay for Lipid Storage Modulators (AID 1519; calls by dose curve); details: Drosophila S3 cells, BODIPY lipid droplet/cell ratio, laser cytometry, cells loaded with oleic acid
Outline: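 Cells seeded at 5,000 per well were treated with compounds over a concentration series and loaded with oleic acid (400 uM, as added). Lipid droplet fluorescence (488 nm excitation, 500-530 nm channel) was read by laser-scanning cytometry and normalized to 20 uM Triacsin C.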

[9] = biological target: ATP-dependent 6-phosphofructokinase (Trypanosoma brucei brucei) (UniProt O15648); test: qHTS Assay to Find Inhibitors of T. brucei phosphofructokinase: hit validation (AID 492961);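 further: luminescence reports ADP formed as PFK phosphorylates fructose-6-phosphate with ATP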
Chain of ATP-dependent 6-phosphofructokinase (Trypanosoma brucei brucei) (O15648 whole entry, looked up): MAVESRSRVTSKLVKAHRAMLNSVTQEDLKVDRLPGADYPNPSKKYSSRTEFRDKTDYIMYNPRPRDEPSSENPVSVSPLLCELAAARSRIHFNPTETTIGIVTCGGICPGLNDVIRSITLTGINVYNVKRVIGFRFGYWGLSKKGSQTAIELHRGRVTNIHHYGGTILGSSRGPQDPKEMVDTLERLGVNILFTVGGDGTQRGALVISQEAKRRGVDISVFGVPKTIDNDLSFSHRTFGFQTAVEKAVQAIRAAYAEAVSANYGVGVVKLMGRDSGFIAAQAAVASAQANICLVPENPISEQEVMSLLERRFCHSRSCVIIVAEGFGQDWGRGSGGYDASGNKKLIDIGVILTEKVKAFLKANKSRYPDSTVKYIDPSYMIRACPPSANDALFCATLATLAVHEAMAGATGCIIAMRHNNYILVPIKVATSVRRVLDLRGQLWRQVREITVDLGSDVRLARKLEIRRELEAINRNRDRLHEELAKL
Outline: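 Compounds titrated; %activity normalized to 0x and 1x enzyme controls, curve-fitted. Readout: ADP-Glo luminescence after 45 min room-temperature reaction of 1.25 nM PFK, 0.1 mM ATP, 0.5 mM F6P, pH 8.0.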

[10] = biological target: Ubiquitin carboxyl-terminal hydrolase 1 (Homo sapiens) (UniProt O94782); test: Inhibitors of USP1/UAF1: Pilot qHTS (AID 504865);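 further: rhodamine fluorescence freed from ubiquitin-rhodamine substrate followed over time; top concentration of the series differs between compounds; nearly all actives have a fitted effect of over 35% in size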
Chain of Ubiquitin carboxyl-terminal hydrolase 1 (Homo sapiens) (O94782 whole entry, looked up): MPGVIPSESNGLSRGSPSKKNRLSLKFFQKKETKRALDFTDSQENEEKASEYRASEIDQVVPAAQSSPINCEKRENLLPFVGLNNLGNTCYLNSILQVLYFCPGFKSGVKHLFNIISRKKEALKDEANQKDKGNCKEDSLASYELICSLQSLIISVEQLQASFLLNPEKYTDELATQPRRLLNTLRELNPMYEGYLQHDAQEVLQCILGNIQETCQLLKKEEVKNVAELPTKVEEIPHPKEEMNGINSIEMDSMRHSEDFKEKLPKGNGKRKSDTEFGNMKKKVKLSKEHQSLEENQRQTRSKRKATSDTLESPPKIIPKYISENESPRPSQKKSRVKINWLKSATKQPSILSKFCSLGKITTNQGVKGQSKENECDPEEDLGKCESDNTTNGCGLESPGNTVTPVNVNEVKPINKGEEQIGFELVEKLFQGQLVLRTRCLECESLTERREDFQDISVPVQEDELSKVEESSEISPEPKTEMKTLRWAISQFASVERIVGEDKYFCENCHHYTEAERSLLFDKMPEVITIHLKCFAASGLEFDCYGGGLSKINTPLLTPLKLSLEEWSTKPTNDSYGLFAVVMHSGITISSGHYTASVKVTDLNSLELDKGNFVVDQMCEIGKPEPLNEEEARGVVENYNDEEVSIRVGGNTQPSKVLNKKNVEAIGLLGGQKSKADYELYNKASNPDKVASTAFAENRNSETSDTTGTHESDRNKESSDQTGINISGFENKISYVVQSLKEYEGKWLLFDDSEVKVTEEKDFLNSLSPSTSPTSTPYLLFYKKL
Outline: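 In 50mM HEPES pH 7.8 containing 0.5mM EDTA, 1mM TCEP, 0.1 mg/ml BSA and 0.01% Tween-20, 1nM USP1/UAF1 is exposed to compound for 15 min, then Ub-Rho (150nM final) is added and fluorescence is read over time.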

[11] = biological target: Luciferin 4-monooxygenase (Photinus pyralis) (UniProt P08659); test: Biochemical firefly luciferase enzyme assay for NPC (AID 624030);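 further: purified P. pyralis luciferase at 10 nM with luciferin and ATP substrate; nearly all actives have a fitted effect of over 70% in size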
Chain of Luciferin 4-monooxygenase (Photinus pyralis) (P08659 whole entry, looked up): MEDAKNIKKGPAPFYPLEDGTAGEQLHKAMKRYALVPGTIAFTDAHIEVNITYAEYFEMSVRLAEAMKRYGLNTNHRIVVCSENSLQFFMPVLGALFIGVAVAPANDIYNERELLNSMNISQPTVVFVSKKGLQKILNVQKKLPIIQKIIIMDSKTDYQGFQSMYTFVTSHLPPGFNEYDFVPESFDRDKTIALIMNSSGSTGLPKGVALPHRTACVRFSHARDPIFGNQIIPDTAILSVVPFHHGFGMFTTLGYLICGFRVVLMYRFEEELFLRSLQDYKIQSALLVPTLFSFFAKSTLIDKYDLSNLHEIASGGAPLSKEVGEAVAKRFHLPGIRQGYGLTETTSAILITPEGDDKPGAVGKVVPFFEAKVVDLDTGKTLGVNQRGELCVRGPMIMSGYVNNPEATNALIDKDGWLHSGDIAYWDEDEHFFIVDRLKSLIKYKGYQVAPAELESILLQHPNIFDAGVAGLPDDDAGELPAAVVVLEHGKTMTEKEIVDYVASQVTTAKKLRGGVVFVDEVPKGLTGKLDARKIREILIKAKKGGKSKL
Outline: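 Purified P. pyralis luciferase at 10 nM in 50 mM Tris Acetate (final), luminescence read within 5 minutes of enzyme addition to compounds. Activity normalised to PTC124 versus DMSO; concentration-response curves classed by r2, magnitude and activity.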

[12] = S16 Schwann cell viability assay (CellTiter-Glo assay) (AID 624031);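 further: native untransfected S16 rat Schwann cells; cellular ATP luminescence as a viability measure; nearly all actives have a fitted effect of over 70% in size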
Outline: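 Following overnight culture in 10% FBS DMEM, parental S16 rat Schwann cells are dosed for 24 h at 37 °C. Viability is read as CellTiter-Glo luminescence and expressed as % activity relative to DMSO (0%) and no-cell wells.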

[13] = S16 Schwann cell PMP22 intronic element firefly luciferase assay (AID 624032); further: nearly all actives have a fitted effect of over 30% in size
Outline: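 Rat S16 Schwann cells stably carrying firefly luciferase driven by a PMP22 intronic element, in 10% FBS, treated 24 h at 37 C. ONE-Glo luminescence normalized to PTC124 control and DMSO (0%); curves classed by r2, magnitude and activity.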

[14] = S16 Schwann cell PMP22 intronic element beta-lactamase assay (AID 624044; calls by dose curve; further: nearly all actives have a fitted effect of over 15% in size)
Outline: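 Beta-lactamase reporter under a PMP22 intronic regulatory element in stable S16 rat Schwann cells; 24 h compound exposure. 460 nm blue signal normalized between DMSO (0%) and potassium clavulanate, with 535 nm FRET tracking viability; curves classed by r2 and response.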

[15] = qHTS profiling for inhibitors of Plasmodium falciparum proliferation (AID 504749); further: nearly all actives have a fitted effect of over 60% in size; details: P. falciparum in erythrocytes, SYBR Green DNA, 72 h, at 12.8 µM (top of the series)
Outline: (§1)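 SYBR Green fluorescence (ex 485 nm, em 535 nm) reports parasite DNA after 72 h compound exposure of infected red cells at 0.3% parasitemia, 2.5% hematocrit; signal normalized to 0.29 uM artemisinin and vehicle wells.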

3D7 = test: as above; details: P. falciparum in erythrocytes, SYBR Green DNA, 72 h; series mostly up to 12.8 µM
Outline: as §1

7G8 = test: as above; details: P. falciparum in erythrocytes, SYBR Green DNA, 72 h; series mostly up to 12.8 µM
Outline: as §1

AA1029 = test: as above; details: P. falciparum in erythrocytes, SYBR Green DNA, 72 h; series mostly up to 12.8 µM
Outline: as §1

AS120 = test: as above; details: P. falciparum in erythrocytes, SYBR Green DNA, 72 h; series mostly up to 28.7 µM
Outline: as §1

ATS189 = test: as above; details: P. falciparum in erythrocytes, SYBR Green DNA, 72 h; series mostly up to 12.8 µM
Outline: as §1

ATS95 = test: as above; details: P. falciparum in erythrocytes, SYBR Green DNA, 72 h; series mostly up to 12.8 µM
Outline: as §1

C2A = test: as above; details: P. falciparum in erythrocytes, SYBR Green DNA, 72 h; series mostly up to 12.8 µM
Outline: as §1

CP185 = test: as above; details: P. falciparum in erythrocytes, SYBR Green DNA, 72 h; series mostly up to 12.8 µM
Outline: as §1

CP191 = test: as above; details: P. falciparum in erythrocytes, SYBR Green DNA, 72 h; series mostly up to 12.8 µM
Outline: as §1

CP192 = test: as above; details: P. falciparum in erythrocytes, SYBR Green DNA, 72 h; series mostly up to 28.7 µM
Outline: as §1

CP194 = test: as above; details: P. falciparum in erythrocytes, SYBR Green DNA, 72 h; series mostly up to 12.8 µM
Outline: as §1

CP201 = test: as above; details: P. falciparum in erythrocytes, SYBR Green DNA, 72 h; series mostly up to 12.8 µM
Outline: as §1

CP203 = test: as above; details: P. falciparum in erythrocytes, SYBR Green DNA, 72 h; series mostly up to 12.8 µM
Outline: as §1

CP211 = test: as above; details: P. falciparum in erythrocytes, SYBR Green DNA, 72 h; series mostly up to 12.8 µM
Outline: as §1

CP215 = test: as above; details: P. falciparum in erythrocytes, SYBR Green DNA, 72 h; series mostly up to 28.7 µM
Outline: as §1

CP217 = test: as above; details: P. falciparum in erythrocytes, SYBR Green DNA, 72 h; series mostly up to 12.8 µM
Outline: as §1

CP237 = test: as above; details: P. falciparum in erythrocytes, SYBR Green DNA, 72 h; series mostly up to 12.8 µM
Outline: as §1

CP238 = test: as above; details: P. falciparum in erythrocytes, SYBR Green DNA, 72 h; series mostly up to 12.8 µM
Outline: as §1

CP247 = test: as above; details: P. falciparum in erythrocytes, SYBR Green DNA, 72 h; series mostly up to 12.8 µM
Outline: as §1

CP250 = test: as above; details: P. falciparum in erythrocytes, SYBR Green DNA, 72 h; series mostly up to 12.8 µM
Outline: as §1

Q: Which activity change, negative = inhibition [1] does the source give for `NS(=O)(=O)c1cc([C@@]2(O)NC(=O)c3ccccc32)ccc1Cl` here?
A: -7.43% [at 17.2 µM] (inactive)

Q: And the Potency [2]?
A: inactive

Q: What about the activity change, negative = inhibition [3] of the same compound?
A: -15.2% [at 17.2 µM] (inactive)

Q: And the activity, negative = inhibition [4]?
A: 1.16% [at 17.2 µM] (inactive)

Q: What about the Potency [5] of the same compound?
A: > 20.6 µM (inactive)

Q: And the Potency [6]?
A: inactive

Q: What about the Potency [7] of the same compound?
A: inactive

Q: And the activity change, negative = inhibition ([8]; at 25.7 µM (top of the series))?
A: -1.2% (inactive)

Q: What about the max response ([8]; measured here: cell count channel max response) of the same compound?
A: -12.6%

Q: What about the max response ([8]; measured here: lipid channel max response) of the same compound?
A: -14.5%

Q: And the outcome [9]?
A: inactive

Q: What about the Potency [10] of the same compound?
A: inactive

Q: What about the outcome [11] of the same compound?
A: inactive

Q: What about the Potency [12] of the same compound?
A: inactive

Q: And the Potency [13]?
A: inactive

Q: What about the outcome [14] of the same compound?
A: inactive

Q: What about the activity, negative = inhibition ([15]; parasite line A) of the same compound?
A: -2.59% (inactive)

Q: What about the activity, negative = inhibition ([15]; parasite line B) of the same compound?
A: 2.66% (inactive)

Q: And the Potency (3D7)?
A: inactive

Q: What about the Potency (7G8) of the same compound?
A: inactive

Q: And the Potency (AA1029)?
A: inactive

Q: What about the Potency (AS120) of the same compound?
A: inactive

Q: What about the Potency (ATS189) of the same compound?
A: inactive

Q: What about the Potency (ATS95) of the same compound?
A: inactive

Q: And the Potency (C2A)?
A: inactive

Q: What about the Potency (CP185) of the same compound?
A: inactive

Q: And the Potency (CP191)?
A: inactive

Q: What about the Potency (CP192) of the same compound?
A: inactive

Q: What about the Potency (CP194) of the same compound?
A: inactive

Q: What about the Potency (CP201) of the same compound?
A: inactive

Q: What about the Potency (CP203) of the same compound?
A: inactive

Q: And the Potency (CP211)?
A: inactive

Q: What about the Potency (CP215) of the same compound?
A: inactive

Q: And the Potency (CP217)?
A: inactive

Q: And the Potency (CP237)?
A: inactive

Q: What about the Potency (CP238) of the same compound?
A: inactive

Q: And the Potency (CP247)?
A: inactive

Q: What about the Potency (CP250) of the same compound?
A: inactive
